Screening results: PubChem BioAssay, National Center for Advancing Translational Sciences (NCATS)
DRD3 antagonist: qHTS of D3 Dopamine Receptor Antagonist: qHTS | D3R cells, DiscoveRx beta-arrestin luminescence, antagonist mode; active compounds read low | 2.5% of 360,000 active | max response, negative = inhibition, % | D(3) dopamine receptor (Homo sapiens), P35462 | AID 652054, 2013; in the data active = max response below about -50%; inconclusive = no clear call, values can overlap the other calls
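Cells plated overnight at 1500 cells/well, then exposed to library compounds with dopamine controls for 90 minutes at 37 degrees C. DiscoveRx reagent added for 30–60 minutes at room temperature; luminescence read, quantitative HTS format.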
GLP1R ag: qHTS of GLP-1 Receptor Agonists; Glucagon-like peptide 1 receptor (Homo sapiens), P43220; HEK293 GLP-1R CRE-luciferase, luminescence, 4-6 h; cells express a hypersensitive GLP-1R form; Potency, µM (top dose mostly 45.6 µM), most hits filed as activators; 0.007% of 380,000 active
Target sequence (P43220 whole entry, looked up): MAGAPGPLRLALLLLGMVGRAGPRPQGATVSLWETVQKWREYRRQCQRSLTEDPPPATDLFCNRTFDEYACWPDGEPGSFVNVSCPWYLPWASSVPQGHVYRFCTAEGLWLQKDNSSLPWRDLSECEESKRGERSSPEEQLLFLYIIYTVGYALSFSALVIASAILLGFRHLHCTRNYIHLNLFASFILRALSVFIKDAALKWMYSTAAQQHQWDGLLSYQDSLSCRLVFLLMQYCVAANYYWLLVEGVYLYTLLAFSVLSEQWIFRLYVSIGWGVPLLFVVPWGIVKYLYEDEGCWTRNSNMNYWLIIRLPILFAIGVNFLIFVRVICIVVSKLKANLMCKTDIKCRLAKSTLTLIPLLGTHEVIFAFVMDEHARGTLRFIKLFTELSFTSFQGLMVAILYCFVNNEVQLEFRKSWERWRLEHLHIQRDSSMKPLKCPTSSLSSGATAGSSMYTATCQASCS
DRD3 agonist: qHTS of D3 Dopamine Receptor Agonist: qHTS; 0.58% of 410,000 active; D(3) dopamine receptor (Homo sapiens), P35462; max activation, %; D3R DiscoveRx beta-arrestin cells, luminescence, 90 min; in the data active = max activation above about 30%
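Agonist mode: compounds and dopamine controls were applied to plated cells for 90 min at 37 degrees C after an overnight attachment at 1500 cells/well. Luminescent read-out followed 30 - 60 minutes at room temperature with DiscoveRx detection reagent.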
GLP-1R inv ag: qHTS of GLP-1 Receptor Inverse Agonists (Inhibition Mode). Glucagon-like peptide 1 receptor (Homo sapiens), P43220. 1.6% of 410,000 active. HEK293 GLP-1R CRE-luciferase, luminescence, 24 h; GLP-1R form is constitutively active. Potency, µM (series often up to 38.3 µM), usual class: inhibitors; also: nearly all actives have a fitted effect of over 55% in size
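HEK293 cells stably co-expressing constitutively active GLP-1R and a cAMP-responsive luciferase reporter were seeded in DMEM with 10% Nu serum, given compounds after 12 h, and incubated 24 h at 37 deg C. Luminescence was then read.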
A number is an active result; ! = a repeat was not active. Most compounds without a hit are left out; they make up all but 4.3% or so of the library. Unless noted, calls follow the shape of the dose curve; as a rule, active = well fitted curve in the direction sought with a large enough effect; inconclusive = small, poorly fitted or top-dose-only effect, or another doubt; inactive = no such curve, though single readings can be large; an effect the other way counts as inactive or inconclusive.

How did Nc1cc(Cl)nc(N/N=C/c2c(O)ccc3ccccc23)n1 do in these assays?
DRD3 antagonist: -146.3; GLP1R ag: inactive; DRD3 agonist: inactive; GLP-1R inv ag: inactive

Results for O=C(CSc1nnnn1C1CCCC1)Nc1cccc(NC(=O)c2ccco2)c1 ?
DRD3 antagonist: inactive; GLP1R ag: inactive; DRD3 agonist: inactive; GLP-1R inv ag: inactive

How did C[C@H](CO)N1C[C@H](C)[C@@H](CN(C)CC2CCCCC2)Oc2ccc(NC(=O)Cn3cnnn3)cc2C1=O do in these assays?
DRD3 antagonist: inactive; GLP1R ag: inactive; DRD3 agonist: 35; GLP-1R inv ag: inactive

How did CCOC(=O)C1=C(c2ccccc2)N=c2s/c(=C\c3cccc(O)c3)c(=O)n2C1c1cccs1 (configuration not stated) do in these assays?
DRD3 antagonist: inactive; GLP1R ag: inactive; DRD3 agonist: inactive; GLP-1R inv ag: 11µM

Results for O=C(Cn1c(=O)n(-c2ccc(Cl)cc2)c(=O)c2oc3ccccc3c21)Nc1ccccc1 ?
DRD3 agonist: inactive; GLP-1R inv ag: inactive

How did O=C(c1cccc(Br)c1)c1cn(-c2ccccc2)nc1C(=O)c1ccccc1 do in these assays?
DRD3 antagonist: inactive; GLP1R ag: inactive; DRD3 agonist: inactive; GLP-1R inv ag: 3.5µM

What do the screens show for `Fc1ccccc1N1CCN(Cc2cc(-c3ccccc3)on2)CC1`?
DRD3 antagonist: -88; GLP1R ag: inactive; DRD3 agonist: inactive; GLP-1R inv ag: inconclusive

Results for O=S(=O)(CCNCCc1ccccc1)NC1CCCCC1 ?
DRD3 antagonist: -84.5; GLP1R ag: inactive; DRD3 agonist: inactive; GLP-1R inv ag: inactive

What do the screens show for `Cc1ccccc1[C@@]1(C)ON(c2ccccc2C(F)(F)F)C1=O`?
DRD3 antagonist: inactive; GLP1R ag: inactive; DRD3 agonist: inactive; GLP-1R inv ag: 11µM

Results for O=S(=O)(N/N=C/c1ccc(Cl)cc1)c1ccc(Cc2ncc(C(F)(F)F)cc2Cl)s1 ?
DRD3 antagonist: -73; GLP1R ag: inactive; DRD3 agonist: inactive; GLP-1R inv ag: inconclusive

What do the screens show for `CCOc1ccccc1N1CCN(Cc2ccc(OC)c(OC)c2OC)CC1`?
DRD3 antagonist: -141; GLP1R ag: inactive; DRD3 agonist: inactive; GLP-1R inv ag: inactive

Results for O=C(C#Cc1ccccc1)c1ccco1 ?
DRD3 antagonist: -99.6; GLP1R ag: inactive; DRD3 agonist: inactive; GLP-1R inv ag: inconclusive

How did COc1ccc(NC(=O)C2CCN(S(=O)(=O)c3cn(C)cn3)CC2)cc1Cl do in these assays?
DRD3 agonist: inactive; GLP-1R inv ag: inactive

Results for COc1ccc(CN2CCCC(C(=O)N3CCc4ccccc4C3)C2)cc1OC (configuration not stated) ?
DRD3 antagonist: -60.8; GLP1R ag: inactive; DRD3 agonist: inactive; GLP-1R inv ag: inconclusive

Results for N#C/C(=C/c1ccc(N2CCCCCC2)o1)c1ccc(F)cc1 ?
DRD3 antagonist: inconclusive; GLP1R ag: inactive; DRD3 agonist: inactive; GLP-1R inv ag: inconclusive

Results for O=C(CSc1nc2ccsc2c(=O)n1NC(=O)c1ccccc1)Nc1nccs1 ?
DRD3 antagonist: -59; GLP1R ag: inactive; DRD3 agonist: inactive; GLP-1R inv ag: inactive

How did COc1cc2c(cc1OC)CN(CC(=O)Nc1ccc3c(c1)OCO3)CC2 do in these assays?
DRD3 antagonist: inactive; GLP1R ag: inactive; DRD3 agonist: inactive; GLP-1R inv ag: inactive

Results for CCOC(=O)NNc1ccc(N(CC)CC(C)O)nn1 (configuration not stated) ?
GLP1R ag: inactive; DRD3 agonist: inactive

What do the screens show for `O=C1C(Cc2ccccc2)Nc2ncnc(N3CCc4ccccc4C3)c2N1Cc1ccc(Cl)cc1` (configuration not stated)?
DRD3 antagonist: -59.2; GLP1R ag: inactive; DRD3 agonist: inactive; GLP-1R inv ag: inconclusive

What do the screens show for `Cc1ccc(-c2c[n+](CC(=O)Nc3nc(-c4ccccc4)cs3)c3n2CCC3)cc1`?
DRD3 antagonist: inactive; GLP1R ag: inactive; DRD3 agonist: inactive; GLP-1R inv ag: inactive

What do the screens show for `O=C(NCC(c1ccco1)N1CCc2ccccc2C1)C(=O)Nc1ccccc1` (configuration not stated)?
DRD3 antagonist: -90.0; GLP1R ag: inactive; DRD3 agonist: inactive; GLP-1R inv ag: inactive

What do the screens show for `CCOC(=O)C(=O)Nc1ccc(S(=O)(=O)Nc2nccs2)cc1`?
DRD3 antagonist: inactive; GLP1R ag: inactive; DRD3 agonist: inactive; GLP-1R inv ag: inactive

How did COc1ccc(-c2cc(C)no2)cc1S(=O)(=O)NCc1ccco1 do in these assays?
DRD3 agonist: inactive; GLP-1R inv ag: inactive

How did Cc1ccc(NC(=O)C[n+]2cc(-c3ccccc3)n3c2CCC3)cc1 do in these assays?
DRD3 antagonist: -111; GLP1R ag: inactive; DRD3 agonist: inactive; GLP-1R inv ag: inactive

How did COc1ccc(-c2nc3c(C(=O)NCCN(C)C)cccc3c3ccccc23)cc1 do in these assays?
DRD3 antagonist: inactive; GLP1R ag: inactive; DRD3 agonist: inactive; GLP-1R inv ag: 10µM

What do the screens show for `COc1ccc(NC(=O)Nc2sc(=S)n(C)c2C)cc1`?
DRD3 antagonist: inactive; GLP1R ag: inactive; DRD3 agonist: inactive; GLP-1R inv ag: inconclusive

What do the screens show for `CCN1CCN(C(=S)c2ccc(O)cc2)CC1`?
DRD3 antagonist: inactive; GLP1R ag: inactive; DRD3 agonist: inactive; GLP-1R inv ag: inactive

How did CCCCCCC(O)C/C=C/CCCCCCCC(=O)O (configuration not stated) do in these assays?
GLP1R ag: inactive

What do the screens show for `Cc1ccc(-n2c(Cc3cccn3C)nnc2SCC(=O)Nc2ccc3c(c2)OCO3)cc1`?
DRD3 antagonist: inactive; GLP1R ag: inactive; DRD3 agonist: 79; GLP-1R inv ag: inactive

What do the screens show for `Cc1ccc(N(C)S(=O)(=O)c2nnc(NC(=O)CC(C)C)s2)cc1`?
DRD3 agonist: inactive; GLP-1R inv ag: inactive

How did Cc1ccc(Cn2c(=O)n(-c3ccc(C)c(C)c3)c(=O)c3c(C)c(C)sc32)cc1 do in these assays?
DRD3 agonist: inactive; GLP-1R inv ag: inactive

What do the screens show for `C=CCn1c(-c2cccc(Cl)c2)n[nH]c1=S`?
DRD3 antagonist: -57; GLP1R ag: inactive; DRD3 agonist: inactive; GLP-1R inv ag: inconclusive

How did COc1ccc(OC(C)C(=O)N(C)Cc2nc(-c3ccc(OC)cc3)no2)cc1 (configuration not stated) do in these assays?
DRD3 antagonist: inactive; GLP1R ag: inactive; DRD3 agonist: 40.5; GLP-1R inv ag: inconclusive

Results for COc1ccc(N2CCN(CC(O)COc3ccc4c(c3)CCC4)CC2)cc1 (configuration not stated) ?
DRD3 antagonist: -79; GLP1R ag: inactive; DRD3 agonist: inactive; GLP-1R inv ag: inconclusive
